The panel holds about 83,000 compounds, 20% with a hit somewhere; the sample as a whole holds those more often.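 The endpoint reported here, percent growth, reads 100 for growth as untreated, 0 for no net growth and -100 for all cells dead.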 A number with no mark means an inactive call. The source made the active and inactive calls. Rule for the calls: active = growth percent below 10; inactive = the rest.
Tests used:
Experiment in all cases: NCI-60 one-dose screen, 48 h (100 = growth as untreated, 0 = no growth, -100 = all killed)
Settings in all cases: 10 µM unless noted
NCI-H23 lung = test system: NCI-H23 lung
NCI-H226 lung = test system: NCI-H226 lung
NCI-H322M lung = test system: NCI-H322M lung
HOP-62 NSCLC = test system: HOP-62 NSCLC
NCI-H460 lung = test system: NCI-H460 lung
786-0 renal = test system: 786-0 renal
MDA-MB-231 breast = test system: MDA-MB-231 breast
SF-268 CNS = test system: SF-268 CNS
SF-539 CNS = test system: SF-539 CNS
M14 melanoma = test system: M14 melanoma
PC-3 prostate = test system: PC-3 prostate
UACC-62 melanoma = test system: UACC-62 melanoma
SK-MEL-28 melanoma = test system: SK-MEL-28 melanoma
UO-31 renal = test system: UO-31 renal
OVCAR-5 ovarian = test system: OVCAR-5 ovarian
OVCAR-3 ovarian = test system: OVCAR-3 ovarian
NCI/ADR-RES ovarian = test system: NCI/ADR-RES ovarian
SW-620 colon = test system: SW-620 colon
MCF7 breast = test system: MCF7 breast
KM12 colon = test system: KM12 colon

**Q.** What does the source list for `CNC(=O)Oc1cccc(N(C)C)c1`?
**A.** growth (NCI-H23 lung): 106%; growth (NCI-H226 lung): 93.3%; growth (NCI-H322M lung): 102%; growth (HOP-62 NSCLC): 101%; growth (NCI-H460 lung): 105%; growth (786-0 renal): 102%; growth (MDA-MB-231 breast): 93%; growth (SF-268 CNS): 106%; growth (SF-539 CNS): 100%; growth (M14 melanoma): 107%; growth (PC-3 prostate): 97.2%; growth (UACC-62 melanoma): 100%; growth (SK-MEL-28 melanoma): 111%; growth (UO-31 renal): 86.6%; growth (OVCAR-5 ovarian): 102%; growth (OVCAR-3 ovarian): 110%; growth (NCI/ADR-RES ovarian): 107%; growth (SW-620 colon): 104%; growth (MCF7 breast): 94.1%; growth (KM12 colon): 104%

**Q.** Which growth (NCI-H23 lung) does the source give for `COc1cc(/C=C\c2cc(OC)c(OC)c(OC)c2)cc(N/C=C\C(=O)c2ccc(OC(F)(F)F)cc2)c1OC` here?
**A.** 26.2%

**Q.** What about the growth (NCI-H226 lung) of the same molecule?
**A.** 54.4%

**Q.** What about the growth (NCI-H322M lung) of the same molecule?
**A.** 42.4%

**Q.** What about the growth (HOP-62 NSCLC) of the same molecule?
**A.** 23.8%

**Q.** What about the growth (NCI-H460 lung) of the same molecule?
**A.** 4.92% (active)

**Q.** What about the growth (786-0 renal) of the same molecule?
**A.** 34.3%

**Q.** And the growth (MDA-MB-231 breast)?
**A.** -16.9% (active)

**Q.** What about the growth (SF-268 CNS) of the same molecule?
**A.** 41.7%

**Q.** And the growth (SF-539 CNS)?
**A.** -31.5% (active)

**Q.** What about the growth (M14 melanoma) of the same molecule?
**A.** -4.87% (active)

**Q.** And the growth (PC-3 prostate)?
**A.** 42.6%

**Q.** What about the growth (SK-MEL-28 melanoma) of the same molecule?
**A.** 62.2%

**Q.** And the growth (UO-31 renal)?
**A.** 32.9%

**Q.** What about the growth (OVCAR-5 ovarian) of the same molecule?
**A.** 44.2%

**Q.** And the growth (OVCAR-3 ovarian)?
**A.** -8.54% (active)

**Q.** What about the growth (NCI/ADR-RES ovarian) of the same molecule?
**A.** 5.87% (active)

**Q.** What about the growth (SW-620 colon) of the same molecule?
**A.** 26.3%

**Q.** What about the growth (MCF7 breast) of the same molecule?
**A.** 17.2%

**Q.** And the growth (KM12 colon)?
**A.** 16.6%

**Q.** Which results are given for `Cc1ccc(C(=O)C2CN(C)CCC2(O)c2ccc(C)cc2)cc1` (configuration not stated)?
**A.** growth (NCI-H23 lung): 103%; growth (NCI-H226 lung): 113%; growth (NCI-H322M lung): 113%; growth (HOP-62 NSCLC): 140%; growth (NCI-H460 lung): 111%; growth (786-0 renal): 113%; growth (MDA-MB-231 breast): 116%; growth (SF-268 CNS): 110%; growth (M14 melanoma): 113%; growth (PC-3 prostate): 108%; growth (UACC-62 melanoma): 117%; growth (SK-MEL-28 melanoma): 113%; growth (UO-31 renal): 99.6%; growth (OVCAR-5 ovarian): 122%; growth (OVCAR-3 ovarian): 119%; growth (NCI/ADR-RES ovarian): 103%; growth (SW-620 colon): 105%; growth (MCF7 breast): 98.1%; growth (KM12 colon): 109%

**Q.** What does the source list for `[N-]=[N+]=NC(C(=O)O)c1ccccc1` (configuration not stated)?
**A.** growth (NCI-H23 lung): 99.2%; growth (NCI-H226 lung): 125%; growth (NCI-H322M lung): 101%; growth (HOP-62 NSCLC): 101%; growth (NCI-H460 lung): 115%; growth (786-0 renal): 103%; growth (MDA-MB-231 breast): 110%; growth (SF-268 CNS): 118%; growth (SF-539 CNS): 93.9%; growth (M14 melanoma): 101%; growth (PC-3 prostate): 112%; growth (UACC-62 melanoma): 117%; growth (SK-MEL-28 melanoma): 105%; growth (UO-31 renal): 88.9%; growth (OVCAR-5 ovarian): 102%; growth (OVCAR-3 ovarian): 118%; growth (NCI/ADR-RES ovarian): 107%; growth (SW-620 colon): 107%; growth (MCF7 breast): 88.2%; growth (KM12 colon): 111%

**Q.** Which results are given for `Nc1cccc(CC(=O)Nc2ccc(S(=O)(=O)F)cc2)c1`?
**A.** growth (NCI-H23 lung): 99.7%; growth (NCI-H226 lung): 93.9%; growth (NCI-H322M lung): 104%; growth (HOP-62 NSCLC): 90.3%; growth (NCI-H460 lung): 102%; growth (786-0 renal): 96.9%; growth (MDA-MB-231 breast): 94.4%; growth (SF-268 CNS): 107%; growth (SF-539 CNS): 97.4%; growth (M14 melanoma): 90.7%; growth (PC-3 prostate): 82.2%; growth (UACC-62 melanoma): 90.5%; growth (SK-MEL-28 melanoma): 87.5%; growth (UO-31 renal): 86.2%; growth (OVCAR-5 ovarian): 98.5%; growth (OVCAR-3 ovarian): 102%; growth (SW-620 colon): 84.3%; growth (MCF7 breast): 86.7%; growth (KM12 colon): 92.2%

**Q.** With `Fc1ccc(C2=NN(c3ccccc3)C(c3sc(N(CCCl)CCCl)nc3Cl)C2)cc1` (configuration not stated) as the molecule, how does the growth (NCI-H23 lung) read?
**A.** 85.4%

**Q.** And the growth (NCI-H226 lung)?
**A.** 74.1%

**Q.** What about the growth (NCI-H322M lung) of the same molecule?
**A.** 82.3%

**Q.** What about the growth (HOP-62 NSCLC) of the same molecule?
**A.** 78%

**Q.** And the growth (NCI-H460 lung)?
**A.** 90.7%

**Q.** And the growth (786-0 renal)?
**A.** 92.2%

**Q.** And the growth (MDA-MB-231 breast)?
**A.** 69%

**Q.** What about the growth (SF-268 CNS) of the same molecule?
**A.** 86.5%

**Q.** What about the growth (SF-539 CNS) of the same molecule?
**A.** 101%

**Q.** What about the growth (M14 melanoma) of the same molecule?
**A.** 92.2%

**Q.** And the growth (PC-3 prostate)?
**A.** 68.2%

**Q.** And the growth (UACC-62 melanoma)?
**A.** 59.8%

**Q.** What about the growth (SK-MEL-28 melanoma) of the same molecule?
**A.** 111%

**Q.** And the growth (UO-31 renal)?
**A.** 67.6%

**Q.** And the growth (OVCAR-5 ovarian)?
**A.** 91.5%

**Q.** And the growth (OVCAR-3 ovarian)?
**A.** 91.7%

**Q.** And the growth (NCI/ADR-RES ovarian)?
**A.** 92.3%

**Q.** What about the growth (SW-620 colon) of the same molecule?
**A.** 84.4%

**Q.** And the growth (MCF7 breast)?
**A.** 72.2%

**Q.** What about the growth (KM12 colon) of the same molecule?
**A.** 81.1%

**Q.** How did the growth (NCI-H23 lung) turn out when `COc1cc(C2=NN(c3ccccc3)C(c3sc(N(CCCl)CCCl)nc3Cl)C2)cc(OC)c1OC` (configuration not stated) was run?
**A.** 92.5%

**Q.** And the growth (NCI-H226 lung)?
**A.** 81.8%

**Q.** What about the growth (NCI-H322M lung) of the same molecule?
**A.** 91.4%

**Q.** What about the growth (HOP-62 NSCLC) of the same molecule?
**A.** 79.7%

**Q.** What about the growth (NCI-H460 lung) of the same molecule?
**A.** 91.6%

**Q.** And the growth (786-0 renal)?
**A.** 91.8%

**Q.** What about the growth (MDA-MB-231 breast) of the same molecule?
**A.** 85.6%

**Q.** And the growth (SF-268 CNS)?
**A.** 80.7%

**Q.** What about the growth (SF-539 CNS) of the same molecule?
**A.** 110%

**Q.** And the growth (M14 melanoma)?
**A.** 91.5%

**Q.** And the growth (PC-3 prostate)?
**A.** 73.9%

**Q.** And the growth (UACC-62 melanoma)?
**A.** 48.4%

**Q.** And the growth (SK-MEL-28 melanoma)?
**A.** 99.1%

**Q.** And the growth (UO-31 renal)?
**A.** 75.5%

**Q.** And the growth (OVCAR-5 ovarian)?
**A.** 99.5%

**Q.** And the growth (OVCAR-3 ovarian)?
**A.** 98.7%

**Q.** What about the growth (NCI/ADR-RES ovarian) of the same molecule?
**A.** 93.8%

**Q.** And the growth (SW-620 colon)?
**A.** 97.2%

**Q.** What about the growth (MCF7 breast) of the same molecule?
**A.** 86.6%

**Q.** What about the growth (KM12 colon) of the same molecule?
**A.** 82.8%

**Q.** What does the source list for `O=C(CI)Nc1ccc(Br)cc1`?
**A.** growth (NCI-H23 lung): 32%; growth (NCI-H226 lung): 69.7%; growth (NCI-H322M lung): 95.4%; growth (HOP-62 NSCLC): -62.7% (active); growth (NCI-H460 lung): 95.3%; growth (786-0 renal): 91.3%; growth (MDA-MB-231 breast): 44.2%; growth (SF-268 CNS): 75.8%; growth (SF-539 CNS): 95.8%; growth (M14 melanoma): 14.1%; growth (PC-3 prostate): 87.3%; growth (UACC-62 melanoma): 79.2%; growth (SK-MEL-28 melanoma): 109%; growth (UO-31 renal): -82.3% (active); growth (OVCAR-5 ovarian): 94.9%; growth (OVCAR-3 ovarian): -78.7% (active); growth (NCI/ADR-RES ovarian): 100%; growth (SW-620 colon): -86.7% (active); growth (MCF7 breast): 32.4%; growth (KM12 colon): 88.1%
